# Laboratory results published in ChEMBL document CHEMBL1961873, “Compounds: GSK PKIS; Assays: Nanosyn kinase panel” (2012).
# Legend:
# [1] = target: Ribosomal protein S6 kinase alpha-6 (Homo sapiens) (UniProt Q9UK32); settings: at 1 µM;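 note: each value is a mean inhibition of RSK4 from a GSK PKIS panel screen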
# [2] = target: T1, Serine/threonine-protein kinase Sgk1 (Homo sapiens) (UniProt O00141); settings: at 0.1 µM
# T1 sequence (whole entry): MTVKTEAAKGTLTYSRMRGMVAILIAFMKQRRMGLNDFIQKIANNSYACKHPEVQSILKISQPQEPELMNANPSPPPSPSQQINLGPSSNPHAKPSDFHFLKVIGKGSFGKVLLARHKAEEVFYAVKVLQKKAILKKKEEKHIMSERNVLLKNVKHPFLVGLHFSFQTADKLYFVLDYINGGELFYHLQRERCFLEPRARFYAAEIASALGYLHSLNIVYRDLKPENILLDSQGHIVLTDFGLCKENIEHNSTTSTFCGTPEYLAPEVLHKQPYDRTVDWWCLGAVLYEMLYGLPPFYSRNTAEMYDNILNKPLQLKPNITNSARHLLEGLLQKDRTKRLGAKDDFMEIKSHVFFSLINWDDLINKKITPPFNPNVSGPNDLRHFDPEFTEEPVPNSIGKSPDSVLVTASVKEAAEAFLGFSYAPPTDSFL
# [3] = target: T1, Serine/threonine-protein kinase Sgk1 (Homo sapiens); settings: at 1 µM
# [4] = target: T2, Serine/threonine-protein kinase Sgk2 (Homo sapiens) (UniProt Q9HBY8); settings: at 0.1 µM
# T2 sequence (whole entry): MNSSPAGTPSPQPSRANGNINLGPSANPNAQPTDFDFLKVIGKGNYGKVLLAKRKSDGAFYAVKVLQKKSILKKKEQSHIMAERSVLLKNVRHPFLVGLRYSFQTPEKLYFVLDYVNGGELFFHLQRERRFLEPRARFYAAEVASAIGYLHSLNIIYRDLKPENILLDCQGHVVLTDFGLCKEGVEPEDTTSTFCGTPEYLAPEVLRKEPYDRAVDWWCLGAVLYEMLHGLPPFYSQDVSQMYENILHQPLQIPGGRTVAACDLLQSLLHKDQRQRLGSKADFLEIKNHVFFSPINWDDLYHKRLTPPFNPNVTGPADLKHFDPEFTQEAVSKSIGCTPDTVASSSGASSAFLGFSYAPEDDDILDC
# [5] = target: T2, Serine/threonine-protein kinase Sgk2 (Homo sapiens); settings: at 1 µM
# [6] = target: T3, Serine/threonine-protein kinase Sgk3 (Homo sapiens) (UniProt Q96BR1); settings: at 0.1 µM
# T3 sequence (whole entry): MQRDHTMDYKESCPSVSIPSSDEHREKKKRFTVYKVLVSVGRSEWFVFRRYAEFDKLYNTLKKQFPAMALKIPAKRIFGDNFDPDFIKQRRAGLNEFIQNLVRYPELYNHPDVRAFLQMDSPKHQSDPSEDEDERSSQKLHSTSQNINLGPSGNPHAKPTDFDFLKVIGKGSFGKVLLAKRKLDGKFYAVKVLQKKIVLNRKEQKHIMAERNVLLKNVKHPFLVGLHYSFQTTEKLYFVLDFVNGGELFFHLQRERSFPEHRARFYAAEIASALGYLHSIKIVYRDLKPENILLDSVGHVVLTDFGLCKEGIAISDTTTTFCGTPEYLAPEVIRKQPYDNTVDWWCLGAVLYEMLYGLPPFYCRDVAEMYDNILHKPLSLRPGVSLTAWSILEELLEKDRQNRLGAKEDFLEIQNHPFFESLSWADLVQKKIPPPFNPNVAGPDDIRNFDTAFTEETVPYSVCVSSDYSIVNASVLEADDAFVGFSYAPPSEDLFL
# [7] = target: T3, Serine/threonine-protein kinase Sgk3 (Homo sapiens); settings: at 1 µM
# [8] = target: 5'-AMP-activated protein kinase catalytic subunit alpha-1 (Homo sapiens) (UniProt Q13131); settings: at 0.1 µM
# [9] = target: 5'-AMP-activated protein kinase catalytic subunit alpha-1 (Homo sapiens) (UniProt Q13131); settings: at 1 µM
# [10] = target: 5'-AMP-activated protein kinase catalytic subunit alpha-2 (Homo sapiens) (UniProt P54646); settings: at 0.1 µM
# [11] = target: 5'-AMP-activated protein kinase catalytic subunit alpha-2 (Homo sapiens) (UniProt P54646); settings: at 1 µM
# [12] = target: T4, NUAK family SNF1-like kinase 1 (Homo sapiens) (UniProt O60285); settings: at 0.1 µM
# T4 sequence (whole entry): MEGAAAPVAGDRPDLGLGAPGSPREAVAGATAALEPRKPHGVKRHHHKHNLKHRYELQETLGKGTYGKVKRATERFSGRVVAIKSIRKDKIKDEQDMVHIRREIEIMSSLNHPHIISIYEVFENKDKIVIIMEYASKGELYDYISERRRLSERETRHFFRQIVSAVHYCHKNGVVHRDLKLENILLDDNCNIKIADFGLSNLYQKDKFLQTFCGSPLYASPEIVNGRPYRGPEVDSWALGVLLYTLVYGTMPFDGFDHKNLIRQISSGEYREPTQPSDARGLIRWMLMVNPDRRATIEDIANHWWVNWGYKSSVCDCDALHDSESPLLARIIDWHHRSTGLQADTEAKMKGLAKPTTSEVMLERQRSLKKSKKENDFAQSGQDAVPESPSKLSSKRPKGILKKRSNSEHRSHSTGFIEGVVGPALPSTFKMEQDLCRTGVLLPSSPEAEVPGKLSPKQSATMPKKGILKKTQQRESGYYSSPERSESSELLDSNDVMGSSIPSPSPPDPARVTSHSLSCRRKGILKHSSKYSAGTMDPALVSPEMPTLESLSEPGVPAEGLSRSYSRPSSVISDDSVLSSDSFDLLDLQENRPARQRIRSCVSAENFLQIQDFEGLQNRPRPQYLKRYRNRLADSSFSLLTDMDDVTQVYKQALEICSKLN
# [13] = target: T4, NUAK family SNF1-like kinase 1 (Homo sapiens); settings: at 1 µM
# [14] = target: T5, Serine/threonine-protein kinase BRSK1 (Homo sapiens) (UniProt Q8TDC3); settings: at 0.1 µM
# T5 sequence (whole entry): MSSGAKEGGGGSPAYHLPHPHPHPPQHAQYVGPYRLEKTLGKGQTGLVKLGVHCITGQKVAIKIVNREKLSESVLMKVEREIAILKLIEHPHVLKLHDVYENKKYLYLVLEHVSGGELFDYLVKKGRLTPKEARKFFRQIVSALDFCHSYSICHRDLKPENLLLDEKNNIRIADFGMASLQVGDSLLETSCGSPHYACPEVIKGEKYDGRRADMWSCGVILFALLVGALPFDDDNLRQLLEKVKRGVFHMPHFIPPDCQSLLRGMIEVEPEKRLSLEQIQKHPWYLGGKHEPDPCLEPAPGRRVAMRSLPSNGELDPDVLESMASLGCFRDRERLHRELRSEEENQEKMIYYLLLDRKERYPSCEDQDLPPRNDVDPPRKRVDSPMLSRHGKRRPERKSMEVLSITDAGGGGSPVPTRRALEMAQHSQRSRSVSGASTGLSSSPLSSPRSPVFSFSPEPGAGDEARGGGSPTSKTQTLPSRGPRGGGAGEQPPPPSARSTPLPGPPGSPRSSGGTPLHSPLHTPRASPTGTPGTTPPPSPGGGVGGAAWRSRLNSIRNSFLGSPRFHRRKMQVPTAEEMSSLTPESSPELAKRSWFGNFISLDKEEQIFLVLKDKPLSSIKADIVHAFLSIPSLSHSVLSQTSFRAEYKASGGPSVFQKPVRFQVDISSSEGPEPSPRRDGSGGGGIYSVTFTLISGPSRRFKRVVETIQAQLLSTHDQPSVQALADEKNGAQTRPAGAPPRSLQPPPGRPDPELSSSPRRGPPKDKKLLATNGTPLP
# [15] = target: T5, Serine/threonine-protein kinase BRSK1 (Homo sapiens); settings: at 1 µM
# [16] = target: T6, Serine/threonine-protein kinase BRSK2 (Homo sapiens) (UniProt Q8IWQ3); settings: at 0.1 µM
# T6 sequence (whole entry): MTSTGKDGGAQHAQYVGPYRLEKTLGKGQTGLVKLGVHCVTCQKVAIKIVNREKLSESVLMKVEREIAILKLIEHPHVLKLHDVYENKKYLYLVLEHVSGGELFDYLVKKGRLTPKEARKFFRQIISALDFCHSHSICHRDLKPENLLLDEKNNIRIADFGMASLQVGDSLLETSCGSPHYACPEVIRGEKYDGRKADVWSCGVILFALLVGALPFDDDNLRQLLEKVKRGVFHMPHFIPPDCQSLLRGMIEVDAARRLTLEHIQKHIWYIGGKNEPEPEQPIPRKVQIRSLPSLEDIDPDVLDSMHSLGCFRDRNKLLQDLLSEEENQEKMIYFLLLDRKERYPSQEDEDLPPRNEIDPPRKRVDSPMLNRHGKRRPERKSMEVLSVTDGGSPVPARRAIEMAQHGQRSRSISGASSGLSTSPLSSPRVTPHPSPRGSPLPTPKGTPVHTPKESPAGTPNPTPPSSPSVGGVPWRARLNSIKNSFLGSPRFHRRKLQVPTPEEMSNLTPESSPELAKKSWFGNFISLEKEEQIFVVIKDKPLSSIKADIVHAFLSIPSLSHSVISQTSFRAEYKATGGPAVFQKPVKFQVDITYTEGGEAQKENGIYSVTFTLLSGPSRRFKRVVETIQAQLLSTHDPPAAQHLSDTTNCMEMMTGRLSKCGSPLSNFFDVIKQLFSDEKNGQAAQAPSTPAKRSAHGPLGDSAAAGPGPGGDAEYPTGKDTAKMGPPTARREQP
# [17] = target: T6, Serine/threonine-protein kinase BRSK2 (Homo sapiens); settings: at 1 µM
# [18] = target: Calcium/calmodulin-dependent protein kinase type 1D (Homo sapiens) (UniProt Q8IU85); settings: at 0.1 µM
# [19] = target: Calcium/calmodulin-dependent protein kinase type 1D (Homo sapiens) (UniProt Q8IU85); settings: at 1 µM
# [20] = target: Calcium/calmodulin-dependent protein kinase type II subunit alpha (Homo sapiens) (UniProt Q9UQM7); settings: at 0.1 µM;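 note: reported values are averages (mean inhibition of CAMK2A)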
# Calcium/calmodulin-dependent protein kinase type II subunit alpha (Homo sapiens), sequence (Q9UQM7 whole entry): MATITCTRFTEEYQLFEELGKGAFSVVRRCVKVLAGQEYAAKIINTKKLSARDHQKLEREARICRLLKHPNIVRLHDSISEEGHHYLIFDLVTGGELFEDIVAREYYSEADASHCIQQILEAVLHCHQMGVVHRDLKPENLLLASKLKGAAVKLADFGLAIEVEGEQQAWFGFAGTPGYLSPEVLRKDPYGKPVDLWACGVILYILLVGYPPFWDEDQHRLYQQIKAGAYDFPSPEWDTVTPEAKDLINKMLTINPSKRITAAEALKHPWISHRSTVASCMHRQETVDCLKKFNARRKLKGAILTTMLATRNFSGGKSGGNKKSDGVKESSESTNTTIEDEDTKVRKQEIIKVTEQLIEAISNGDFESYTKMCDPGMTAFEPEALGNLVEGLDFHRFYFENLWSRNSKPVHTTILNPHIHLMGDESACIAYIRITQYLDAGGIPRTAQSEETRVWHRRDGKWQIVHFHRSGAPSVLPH
# 5'-AMP-activated protein kinase catalytic subunit alpha-2 (Homo sapiens), sequence (P54646 whole entry, looked up): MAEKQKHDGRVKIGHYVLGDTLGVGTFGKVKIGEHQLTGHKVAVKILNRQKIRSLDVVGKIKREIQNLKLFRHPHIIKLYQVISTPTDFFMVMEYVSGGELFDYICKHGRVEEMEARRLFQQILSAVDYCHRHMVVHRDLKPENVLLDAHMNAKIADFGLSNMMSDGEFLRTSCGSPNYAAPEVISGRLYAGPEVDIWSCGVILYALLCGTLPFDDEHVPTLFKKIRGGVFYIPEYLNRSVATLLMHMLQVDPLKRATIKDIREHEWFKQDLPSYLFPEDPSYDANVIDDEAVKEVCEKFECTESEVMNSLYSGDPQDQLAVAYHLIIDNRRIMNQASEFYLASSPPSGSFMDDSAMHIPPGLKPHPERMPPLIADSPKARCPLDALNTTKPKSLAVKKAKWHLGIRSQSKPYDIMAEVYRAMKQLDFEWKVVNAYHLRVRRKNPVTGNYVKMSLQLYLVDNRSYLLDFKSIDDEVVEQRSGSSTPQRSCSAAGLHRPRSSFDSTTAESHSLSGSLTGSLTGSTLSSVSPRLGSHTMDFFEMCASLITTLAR
# Ribosomal protein S6 kinase alpha-6 (Homo sapiens), sequence (Q9UK32 whole entry): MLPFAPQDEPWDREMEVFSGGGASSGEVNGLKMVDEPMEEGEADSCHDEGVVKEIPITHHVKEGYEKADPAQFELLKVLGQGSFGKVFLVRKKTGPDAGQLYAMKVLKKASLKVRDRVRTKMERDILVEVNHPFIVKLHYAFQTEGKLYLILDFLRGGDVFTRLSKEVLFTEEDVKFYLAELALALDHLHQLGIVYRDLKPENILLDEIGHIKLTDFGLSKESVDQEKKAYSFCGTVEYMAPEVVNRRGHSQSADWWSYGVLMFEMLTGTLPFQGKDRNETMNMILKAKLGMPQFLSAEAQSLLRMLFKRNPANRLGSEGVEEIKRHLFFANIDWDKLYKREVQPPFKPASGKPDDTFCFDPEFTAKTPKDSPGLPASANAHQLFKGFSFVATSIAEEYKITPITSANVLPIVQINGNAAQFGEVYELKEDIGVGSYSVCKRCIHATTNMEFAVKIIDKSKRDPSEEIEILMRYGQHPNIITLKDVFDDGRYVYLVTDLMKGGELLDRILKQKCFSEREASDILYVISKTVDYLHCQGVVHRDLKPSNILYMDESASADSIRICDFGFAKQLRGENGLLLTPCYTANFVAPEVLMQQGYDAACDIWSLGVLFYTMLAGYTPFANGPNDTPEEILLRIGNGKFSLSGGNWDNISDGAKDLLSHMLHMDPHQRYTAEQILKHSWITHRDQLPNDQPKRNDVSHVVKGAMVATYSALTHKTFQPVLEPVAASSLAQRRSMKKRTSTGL
# Calcium/calmodulin-dependent protein kinase type 1D (Homo sapiens), sequence (Q8IU85 whole entry, looked up): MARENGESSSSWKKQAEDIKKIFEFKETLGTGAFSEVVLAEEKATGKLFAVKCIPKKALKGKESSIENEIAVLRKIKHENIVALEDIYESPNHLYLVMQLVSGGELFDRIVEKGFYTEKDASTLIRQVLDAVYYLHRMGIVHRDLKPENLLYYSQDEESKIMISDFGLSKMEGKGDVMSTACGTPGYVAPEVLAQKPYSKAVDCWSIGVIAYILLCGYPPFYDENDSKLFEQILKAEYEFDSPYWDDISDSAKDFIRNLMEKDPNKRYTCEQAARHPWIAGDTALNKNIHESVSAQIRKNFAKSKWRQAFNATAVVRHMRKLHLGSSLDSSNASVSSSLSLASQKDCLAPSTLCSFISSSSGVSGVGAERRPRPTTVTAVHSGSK
# 5'-AMP-activated protein kinase catalytic subunit alpha-1 (Homo sapiens), sequence (Q13131 whole entry, looked up): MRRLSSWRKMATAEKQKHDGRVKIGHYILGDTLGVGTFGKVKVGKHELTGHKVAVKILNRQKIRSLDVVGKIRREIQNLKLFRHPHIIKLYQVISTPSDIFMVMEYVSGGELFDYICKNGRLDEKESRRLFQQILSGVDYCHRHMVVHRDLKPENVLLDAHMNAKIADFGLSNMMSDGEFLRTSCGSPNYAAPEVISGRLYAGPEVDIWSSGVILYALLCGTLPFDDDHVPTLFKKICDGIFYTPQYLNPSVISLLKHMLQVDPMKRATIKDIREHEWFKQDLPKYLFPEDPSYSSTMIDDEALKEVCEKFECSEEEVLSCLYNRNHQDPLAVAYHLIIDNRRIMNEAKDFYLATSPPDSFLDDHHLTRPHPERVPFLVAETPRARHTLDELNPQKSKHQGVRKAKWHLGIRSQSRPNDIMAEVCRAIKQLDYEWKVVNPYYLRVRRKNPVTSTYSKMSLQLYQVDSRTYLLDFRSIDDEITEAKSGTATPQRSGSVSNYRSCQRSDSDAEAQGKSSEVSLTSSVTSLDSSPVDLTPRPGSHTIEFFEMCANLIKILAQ
SMILES,inhibition [1] [%],inhibition [2] [%],inhibition [3] [%],inhibition [4] [%],inhibition [5] [%],inhibition [6] [%],inhibition [7] [%],inhibition [8] [%],inhibition [9] [%],inhibition [10] [%],inhibition [11] [%],inhibition [12] [%],inhibition [13] [%],inhibition [14] [%],inhibition [15] [%],inhibition [16] [%],inhibition [17] [%],inhibition [18] [%],inhibition [19] [%],inhibition [20] [%]
NS(=O)(=O)c1ccc(N/N=C2\C(=O)Nc3ccc(C(=O)NCCCn4ccnc4)cc32)cc1,13,5.02,14.6,2.07,7.54,3.25,6.44,18,64.4,5.78,26.3,19.4,66.4,4.96,31.2,8.96,46,0.1,2.23,3.04
NC(=O)c1ccc(Oc2nccc(-c3c(-c4ccc(F)cc4)ncn3C3CCNCC3)n2)cc1,3.24,2.88,3.6,1.93,4.5,3.5,2.61,2.33,3.68,7.31,3.28,1.39,2.27,2.39,-0.49,1.13,1.56,0.06,2.62,3.03
CCC(=O)Nc1ccc(C)c(-c2ccc(C(=O)NCC3CC3)cc2)c1,1.25,1.88,2.02,1.32,0.49,2.14,2.43,1.31,2.54,4.95,2.49,0.85,1.36,1.35,0.24,1.47,2.78,0.77,1.64,1.27
COc1cc(Nc2ncc(-c3ccccc3)o2)cc(OC)c1OC,6.6,1.24,5.44,3.15,1.18,0.24,0.29,0.26,9.16,5,5.35,24.4,61,-0.43,5.91,0.44,10.5,-1.93,-0.01,-3.81
Fc1ccc(-c2nc3n(c2-c2ccncc2)CCS3)cc1,3.9,3.17,4.66,2.05,4.96,1.96,2.6,2.91,2.64,4.5,5.23,0.54,2.44,0.25,0.24,0.52,0.5,0.49,-0.26,3.63
COc1cc2ncn(-c3cc(OCc4ccccc4C(F)(F)F)c(C(C)=O)s3)c2cc1OC,1.71,2.88,2.59,3.09,3.04,3.08,2.17,1.8,2.83,-0.02,2.21,-0.05,3.5,2.73,4.41,3.99,4.95,-0.05,-0.22,4.56
Fc1ccc(-c2c(-c3ccncc3)nc3n2CCS3)cc1,2.25,3.2,4.05,1.42,3.7,1.96,5.06,3.33,6.81,3.93,4.29,-0.3,1.86,-0.79,0.97,0.47,3.65,2.44,-0.09,0.37
CCN(CC)Cc1ccc(Nc2nccc(-c3cnn4ncccc34)n2)cc1,9.62,1.11,7.61,3.89,4.57,3.92,2.8,3.26,9.99,7.01,12.7,69,84.3,3.36,3.16,2.2,10.6,-0.62,4.23,2.6
CCc1ccc(Oc2nccc(-c3c(-c4ccc(F)cc4)ncn3C3CCNCC3)n2)cc1,3.1,-1.02,1.21,-0.69,1.93,-0.71,1.87,5.5,8.69,5.08,7.27,-0.89,3.95,1.81,-0.56,1.84,3.86,1.54,3.63,4.59
Clc1ccc(CNc2nccc(-c3cnn4ncccc34)n2)cc1,0.72,0.33,3.99,3.3,1.91,0.59,0.73,-0.21,1.83,-4.66,0.84,3.31,9.78,0.41,1.49,1.65,4.48,1.73,1.01,2.51
Cc1ccc(C(=O)NC(C)C)cc1-c1ccc(C(=O)NCC2CC2)cc1,0.59,0.01,-0.09,-3.55,-7.09,-5.05,-2.17,-1.19,-1.42,-0.98,-5.48,3.9,3.92,1.12,-1.28,0.51,1.61,-1.04,0.57,-4.62
